Measurements as given in PubChem BioAssay AID602230 (The Scripps Research Institute Molecular Screening Center, 2012).
Out of some 1,400 compounds screened, about 450 (32%) were called active. Cut-off read from the data, not from the text of the source: active = inhibition above about 16%; inactive = the rest. These entries were drawn from the full list.

What follows are compounds tested against Lon protease (Escherichia coli (strain K12)) (UniProt P0A9M0) (assay: E. coli Lon protease inhibitor retest, confirmation, biochemical, fluorescence polarization (AID 602230;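 note: 0% = enzyme with probe and DMSO and 100% = no enzyme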)). Settings: purified E. coli Lon, at 7.94 µM, stronger effect = higher value.
Sequence of Lon protease (Escherichia coli (strain K12)) (P0A9M0 whole entry, looked up): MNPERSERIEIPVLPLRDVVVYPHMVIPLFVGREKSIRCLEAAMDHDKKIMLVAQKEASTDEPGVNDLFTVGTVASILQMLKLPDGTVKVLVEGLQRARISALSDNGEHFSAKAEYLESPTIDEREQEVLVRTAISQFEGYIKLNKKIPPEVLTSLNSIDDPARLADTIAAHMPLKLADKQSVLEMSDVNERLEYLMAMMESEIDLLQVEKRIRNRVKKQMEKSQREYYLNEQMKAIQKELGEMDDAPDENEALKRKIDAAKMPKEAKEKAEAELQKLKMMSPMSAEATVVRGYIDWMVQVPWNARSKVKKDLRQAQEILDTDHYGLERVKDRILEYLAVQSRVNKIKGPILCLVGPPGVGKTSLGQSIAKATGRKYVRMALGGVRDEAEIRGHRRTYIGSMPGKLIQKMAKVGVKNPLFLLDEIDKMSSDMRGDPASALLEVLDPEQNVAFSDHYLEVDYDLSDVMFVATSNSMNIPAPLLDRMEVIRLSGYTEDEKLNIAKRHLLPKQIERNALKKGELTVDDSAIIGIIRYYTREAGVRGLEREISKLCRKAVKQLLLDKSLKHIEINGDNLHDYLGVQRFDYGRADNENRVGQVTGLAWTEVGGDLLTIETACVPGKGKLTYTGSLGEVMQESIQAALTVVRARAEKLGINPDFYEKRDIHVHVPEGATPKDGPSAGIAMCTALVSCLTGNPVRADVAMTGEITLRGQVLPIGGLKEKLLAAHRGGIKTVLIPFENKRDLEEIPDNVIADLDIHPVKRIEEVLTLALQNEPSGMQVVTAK

| Compound | inhibition |
| --- | --- |
| CN(C)Cc1c(C(=O)N/N=C/c2ccccc2OCc2ccc(F)cc2)nnn1-c1nonc1N | 4.47% (inactive) |
| COc1ncnc2c1N=C1CC(C)(C)CC(N)=C1S2 | 111% (active) |
| CCCn1c(SCC(=O)Nc2c(C)cccc2C)nnc1C(C)C | -13.9% (inactive) |
| c1ccc(C(=NNc2nc3ccccc3s2)c2ccccn2)cc1 | 134% (active) |
| CCOCCN(C=O)c1cccc(OC)c1 | -7.16% (inactive) |
| COc1cc([C@H](Cc2ccccc2)NC(C)=O)oc(=O)c1 | 28.5% (active) |
| COc1ccc(-c2nc(CS(=O)CC(=O)NCc3ccccn3)c(C)o2)cc1 (stereo unspecified) | 64.8% (active) |
| Oc1ccc2ccccc2c1N=Nc1nccs1 | 3.97% (inactive) |
| CN1c2ccc(C=O)c3c(C=O)ccc(c23)N(C)C1(C)C | 68.6% (active) |
| COc1ccc(S(=O)(=O)N2CCOCC2)cc1NC(=O)Cc1c(F)cccc1Cl | -1.93% (inactive) |
| COc1ccc(C2c3ccc(O)cc3Oc3ncn(CCCO)c(=N)c32)cc1OC (stereo unspecified) | -7.63% (inactive) |
| O=C1C=C(NCCNc2c(F)c(F)c(CO)c(F)c2F)CCC1 | -15.4% (inactive) |
| O=C(COC(=O)C12CC3CC(CC(O)(C3)C1)C2)NC12CC3CC(CC(C3)C1)C2 | -2.17% (inactive) |
| Nc1ccc2nc3c(=O)[nH]c(=S)[nH]c3nc2c1 | 198% (active) |
| Cc1cccn2c(=O)c3cc(C#N)c(=NC(=O)c4cccnc4)n(CC4CCCO4)c3nc12 (stereo unspecified) | -2.72% (inactive) |
| COc1ccc(C(=O)NC(C)CCc2ccccc2)c(OC)c1 (stereo unspecified) | -4.57% (inactive) |
| CC1=NN(C(=O)CCc2ccccc2O)C(O)(C(F)(F)F)C1 (stereo unspecified) | 9.05% (inactive) |
| O=C1C2C3C=CC(C4CC34)C2C(=O)N1/N=C/c1ccc(-c2ccccc2[N+](=O)[O-])o1 (stereo unspecified) | 1.11% (inactive) |
| COc1cc(C(=O)NCc2ccc3c(c2)cc(C)n3C)cc(OC)c1OC | -12.4% (inactive) |
| COc1ccc2[nH]c(C)c(CCN(Cc3cccs3)C(=S)Nc3ccccc3OC)c2c1 | 3.35% (inactive) |
| CNS(=O)(=O)c1ccc2c(c1)[nH]c(=S)n2C | 4.74% (inactive) |
| Cc1ccccc1Nc1nc(N)nc(CN2CCN(c3ccccn3)CC2)n1 | 3.69% (inactive) |
| O=C(COC(=O)Cn1cnc2ccccc21)Nc1cccc2c1C(=O)c1ccccc1C2=O | 79.2% (active) |
| CCN(CC)CCCNC(=O)c1cn(C)c2ccc(S(=O)(=O)N(C)C3CCCCC3)cc2c1=O | -0.99% (inactive) |

| Compound | inhibition |
| --- | --- |
| CC/C(C)=N/Nc1nc2sc3c(c2c(=O)[nH]1)CC(C)(C)OC3 | 15.3% (inactive) |
| CCCC(O)(CCC)C(=O)NN(C(=O)CCl)c1cccc(C)c1 | -3.35% (inactive) |
| Cc1ccc(S(=O)(=O)CCC(=O)OCc2ccccc2)cc1 | -7.16% (inactive) |
| CCCSc1ccc([C@H]2N[C@@](Cc3ccccc3)(C(=O)OC)[C@H]3C(=O)N(C)C(=O)[C@@H]23)cc1 | -4.5% (inactive) |
| COc1ccc(CC(=O)Nc2ccc(-c3nnc(-c4ccccc4)o3)cc2)cc1 | -10.3% (inactive) |
| Cc1cccc(N2CCC(NCc3c(C(=O)N4CCCCC4)nc4c(C)cccn34)CC2)c1 | -4.25% (inactive) |
| N#CC1=C(N)OC2=C(C(=O)CCC2)C1C1CC=CCC1 (stereo unspecified) | 2.64% (inactive) |
| Cc1cc2nc3c(=O)n(Cc4ccccc4)c(=O)[nH]c3nc2cc1N | 153% (active) |
| Cc1cccc(C)c1N1CCN(S(=O)(=O)N2CCOCC2)CC1 | -4.84% (inactive) |
| CCOC(=O)N1CCC(NC(=O)Cc2cn(C)c3ccccc23)CC1 | -16.7% (inactive) |
| COc1ccc(OC)c(NC(=O)Cc2cccs2)c1 | -9.37% (inactive) |
| Nc1ccccc1/C=N\N=C/c1ccccc1N | 8.46% (inactive) |
| COc1ccccc1-c1cc2nc(NCc3cccc(Cl)c3)ccn2n1 | 2.95% (inactive) |
| COCCNC(=O)Nc1ccc2nc(-c3ccco3)c(-c3ccco3)nc2c1 | 23.4% (active) |
| COc1ccc(-c2onc3ccc(C(C)=O)cc23)cc1 | 182% (active) |
| COCCn1c(N)c(NCc2ccccc2)c(=O)[nH]c1=O | 7.51% (inactive) |
| Cc1ccn2cc(-c3nonc3C)cc2c1 | 5.46% (inactive) |
| Cc1coc2c(O)cc3c(c12)OC1(N2CCCCC2)C(=O)NCCCC31 (stereo unspecified) | 6.1% (inactive) |
| COC(=O)C[n+]1cccc2ccccc21 | 116% (active) |
| Cc1ccc2nc3c(cc(C(=O)NCCc4ccccc4)c(=N)n3CC3CCCO3)c(=O)n2c1 (stereo unspecified) | 3.71% (inactive) |
| Clc1ccccc1CSc1nnc(-c2ccco2)c(-c2ccco2)n1 | -6.52% (inactive) |
| O=C(COC(=O)c1ccccc1C(=O)N1CCN(c2ccccc2)CC1)NCc1ccccc1 | 5.02% (inactive) |
| NC(=O)c1ccc(NC(=O)COC(=O)c2c3c(nc4ccccc24)/C(=C\c2ccc4c(c2)OCO4)CCC3)cc1 | -8.01% (inactive) |
| COCCOC(=O)c1sc(=S)n(CCOC)c1N | 27.9% (active) |

| Compound | inhibition |
| --- | --- |
| Cc1ccc2c(c1)nnc1nnc(SCC(=O)O)n12 | 33.8% (active) |
| CCc1ccc(NC(=O)C(=O)N/N=C(\C)CC(=O)NCCOC)cc1 | -6.81% (inactive) |
| COc1ccc(C(=O)NCc2nnc(SCCOc3ccccc3)n2C)cc1 | -3.94% (inactive) |
| CCCCOCCCNC(=O)C[C@@H]1C[C@@]2(C(=O)OC)CCCCC=C2N(CCC2=CCCCC2)C1=O | 9.11% (inactive) |
| CC(=O)NC(=S)Nc1ccc(NC(=S)NC(=O)c2ccc([N+](=O)[O-])cc2)cc1 | -6.29% (inactive) |
| CC1(C)OC(=O)C(=CNC(CO)C(=O)O)C(=O)O1 (stereo unspecified) | -19.2% (inactive) |
| Oc1ccc(N=Cc2sc3ccccc3c2Cl)cc1 | -21.5% (inactive) |
| COc1ccc(C2=CC(c3cccc(OC)c3)n3nnnc3N2)cc1 (stereo unspecified) | 17% (active) |
| O=C1c2ccccc2C(=O)c2c1cccc2N1CCN(CCO)CC1 | 27.1% (active) |
| COc1ccc(Nc2nc(-c3cccnc3)nc3ccccc23)cn1 | 39.8% (active) |
| Cc1cc(Br)cn2c(Cc3ccsc3)c(-c3ccc(C#N)cc3)nc12 | 45.3% (active) |
| NS(=O)(=O)c1ccc(NC(=O)COC(=O)c2c3c(nc4ccccc24)/C(=C\c2ccc4c(c2)OCO4)CCC3)cc1 | 4.57% (inactive) |
| COc1ccc(Nc2ccc([N+](=O)[O-])cn2)cn1 | -45.8% (inactive) |
| COc1cccc2sc(N(CCCN(C)C)C(=O)CCS(=O)(=O)c3ccccc3)nc12 | 7.07% (inactive) |
| O=C(C1=C(O)C(=O)N(c2ncccn2)C1c1cccs1)c1ccco1 (stereo unspecified) | 7.23% (inactive) |
| CC(C(=O)NC1CCCC1)N1CCN(S(=O)(=O)c2ccccc2Cl)CC1 (stereo unspecified) | -0.03% (inactive) |
| CCCN(CCC)C(=O)C1c2ccccc2Oc2ccccc21 | -11.4% (inactive) |
| Cc1ccc(NC(=O)Cc2nnc(SCC(=O)Nc3nncs3)n2C)cc1 | -64.9% (inactive) |
| COc1ccc(N2CCN(C3CCCCC3NS(=O)(=O)c3ccccc3)CC2)cc1 (stereo unspecified) | -0.98% (inactive) |
| O=C1c2cccc3c([N+](=O)[O-])ccc(c23)C(=O)N1CC1CCCO1 (stereo unspecified) | 34.9% (active) |
| O=C(CN1CCCSc2ccccc21)N1CCN(S(=O)(=O)c2cccc(F)c2)CC1 | 40.1% (active) |
| O=C(COC(=O)CCc1c[nH]c(=O)[nH]1)Nc1ccccc1Cl | 51.4% (active) |
| O=S(=O)([N-]c1nc2ccccc2nc1-[n+]1ccc(Cc2ccccc2)cc1)c1ccc(Br)s1 | -2.35% (inactive) |
